Among the data in PubChem BioAssay (NCI) are growth values, retold here.

Common to all, as to assay: NCI-60 one-dose screen, 48 h (100 = growth as untreated, 0 = no growth, -100 = all killed)
One experiment has as its system HCT-15 colon. To be noted: 10 µM unless noted.
For the next experiment, the system named is HT29 colon. To be noted: 10 µM unless noted.
Another experiment deals with SNB-75 CNS. The note with it: 10 µM unless noted.
The subject of a further experiment is SNB-19 CNS. The note with it: 10 µM unless noted.
A further experiment concerns U251 CNS. The note with it: 10 µM unless noted.
In the next experiment the test system is PC-3 prostate. To be noted: 10 µM unless noted.
The test system of a further experiment is SK-MEL-5 melanoma. The note with it: 10 µM unless noted.
The next experiment deals with UACC-62 melanoma. To be noted: 10 µM unless noted.
Another experiment concerns LOX IMVI melanoma. The note with it: 10 µM unless noted.
The next experiment deals with SK-MEL-28 melanoma. To be noted: 10 µM unless noted.
The test system of another experiment is SK-MEL-2 melanoma. To be noted: 10 µM unless noted.
The subject of another experiment is EKVX NSCLC. The note with it: 10 µM unless noted.
For the next experiment, the system named is SN12C renal. The note with it: 10 µM unless noted.
The test system of another experiment is TK-10 renal. To be noted: 10 µM unless noted.
The next experiment concerns ACHN renal. To be noted: 10 µM unless noted.
The subject of the next experiment is CAKI-1 renal. To be noted: 10 µM unless noted.
The test system of another experiment is A498 renal. To be noted: 10 µM.
The next experiment concerns HL-60(TB) leukemia. To be noted: 10 µM unless noted.
Another experiment concerns CCRF-CEM leukemia. The note with it: 10 µM unless noted.

This is part of a sample that, as a whole, favours compounds with a hit. Of some 83,000 tested, about 20% had one in any assay.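 Interpretation: 100, growth as untreated; towards 0, rising growth inhibition; 0, no net growth; 0 to -100, cell death. Compounds scoring below 10 were considered active.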 A number with no mark means an inactive call. The source made the active and inactive calls.

Regarding `CO[C@H]1CC[C@@]2(C)C(=CC[C@@H]3[C@@H]2CC[C@]2(C)C(=O)C(=O)C[C@@H]32)C1`, the growth is 103% with HCT-15 colon; 106% with HT29 colon; 103% in the experiment on SNB-75 CNS; 94.8% with SNB-19 CNS; 104% in the experiment on U251 CNS; 84.2% in the experiment with PC-3 prostate. Besides, the growth in the experiment with SK-MEL-5 melanoma was 99%; with UACC-62 melanoma it was 92.5%; in the experiment with LOX IMVI melanoma, 92.5%; with SK-MEL-28 melanoma, 117%; with SK-MEL-2 melanoma, 128%; in the experiment with EKVX NSCLC, 108%. Further, the growth with SN12C renal was 95.5%; in the experiment with TK-10 renal, 117%; in the experiment on ACHN renal, 102%; in the experiment with CAKI-1 renal, 93%; in the experiment with A498 renal it was 82.1%; in the experiment on HL-60(TB) leukemia it was 141%. The growth in the experiment on CCRF-CEM leukemia was 95.3%.
With `COc1ccc2c(c1)c(C1(O)CC(CSC#N)OC1=O)cn2C(=O)c1ccc(Cl)cc1` (centres undefined), the growth in the experiment with HCT-15 colon is 98.7%; in the experiment with HT29 colon it was 110%; in the experiment on SNB-75 CNS it was 83.7%; in the experiment on SNB-19 CNS, 99.3%; in the experiment with U251 CNS, 102%; in the experiment on PC-3 prostate, 96.2%. Also, the growth with SK-MEL-5 melanoma is 111%; with UACC-62 melanoma, 88.6%; in the experiment with LOX IMVI melanoma it was 97.8%; with SK-MEL-28 melanoma, 150%; with SK-MEL-2 melanoma, 80%; in the experiment on EKVX NSCLC, 89.6%. Further, the growth in the experiment with SN12C renal is 94%; in the experiment on TK-10 renal, 103%; in the experiment with ACHN renal, 94.5%; with CAKI-1 renal it was 82.9%; with A498 renal, 153%; with HL-60(TB) leukemia, 94.6%. For the same compound, in the experiment with CCRF-CEM leukemia, the growth was 82%.
As to `C/C(=C\c1ccn(-c2ccc(N)cc2)n1)[C@@H]1C[C@@H]2O[C@]2(C)CCC[C@H](C)[C@H](O)[C@@H](C)C(=O)C(C)(C)[C@@H](O)CC(=O)O1`, the growth was 20% with HCT-15 colon; 15.4% in the experiment on HT29 colon; 3.99% (active) in the experiment on SNB-75 CNS; 33.3% in the experiment on SNB-19 CNS; 25.9% with U251 CNS; 13.2% in the experiment with PC-3 prostate. For the same compound, the growth in the experiment on SK-MEL-5 melanoma was 10.9%; with UACC-62 melanoma, 19.7%; in the experiment on LOX IMVI melanoma, 29.5%; in the experiment on SK-MEL-28 melanoma, 59.4%; with SK-MEL-2 melanoma, 35.8%; in the experiment with EKVX NSCLC, 54.7%. Further, the growth in the experiment on SN12C renal was 39.6%; in the experiment with TK-10 renal, 54.6%; in the experiment on ACHN renal it was 45.7%; in the experiment on CAKI-1 renal it was 43.2%; with A498 renal, -0.818% (active); with HL-60(TB) leukemia it was 5.9% (active). The growth with CCRF-CEM leukemia is 16.8%.
On to `Fc1c[c-]c(-c2ccccn2)c(F)c1.[CH3-].[Pt+2].c1ccc([PH+](c2ccccc2)c2ccccn2)cc1`, for which the growth in the experiment with HCT-15 colon was -36.7% (active); with HT29 colon it was -13% (active); with SNB-75 CNS, -5.13% (active); in the experiment on SNB-19 CNS it was 26%; in the experiment on U251 CNS, 6.42% (active); in the experiment with PC-3 prostate it was 15.4%. Moreover, the growth was -75.3% (active) in the experiment on SK-MEL-5 melanoma; -30.5% (active) with UACC-62 melanoma; -95.3% (active) with LOX IMVI melanoma; -21.9% (active) in the experiment with SK-MEL-28 melanoma; -34.1% (active) in the experiment with SK-MEL-2 melanoma; 4.9% (active) in the experiment with EKVX NSCLC. Also, the growth is 3.34% (active) in the experiment on SN12C renal; -1.18% (active) in the experiment on TK-10 renal; -80.4% (active) in the experiment on ACHN renal; -56.2% (active) with CAKI-1 renal; -21% (active) in the experiment with A498 renal; -6.41% (active) with HL-60(TB) leukemia. For the same compound, the growth in the experiment with CCRF-CEM leukemia is 9.35% (active).
`Nc1ccc(Cl)cc1`: the growth in the experiment with HCT-15 colon is 100%; with HT29 colon, 97.5%; with SNB-75 CNS, 88.3%; in the experiment with SNB-19 CNS, 103%; with U251 CNS it was 96.9%; in the experiment with PC-3 prostate, 86%. Further, the growth with SK-MEL-5 melanoma was 99.7%; in the experiment with UACC-62 melanoma, 101%; in the experiment with LOX IMVI melanoma, 92.8%; with SK-MEL-28 melanoma, 109%; with SK-MEL-2 melanoma it was 95.7%; in the experiment with EKVX NSCLC it was 95.7%. Further, the growth with SN12C renal was 95.3%; in the experiment with TK-10 renal, 92.3%; in the experiment on ACHN renal, 108%; in the experiment on A498 renal it was 103%; in the experiment with HL-60(TB) leukemia it was 95%; with CCRF-CEM leukemia it was 98.2%.
On to `O=[N+]([O-])c1cnc[nH]1`, for which the growth with HCT-15 colon was 112%; in the experiment on HT29 colon it was 95.1%; with SNB-75 CNS it was 93.1%; with SNB-19 CNS, 104%; with U251 CNS, 99.6%; in the experiment on PC-3 prostate, 96.5%. The growth with SK-MEL-5 melanoma is 106%; with UACC-62 melanoma it was 96.3%; in the experiment with LOX IMVI melanoma, 97.8%; in the experiment on SK-MEL-28 melanoma it was 114%; in the experiment with SK-MEL-2 melanoma, 102%; in the experiment with EKVX NSCLC it was 109%. The growth with SN12C renal was 103%; in the experiment on TK-10 renal, 111%; with ACHN renal, 118%; in the experiment with CAKI-1 renal it was 99%; in the experiment with HL-60(TB) leukemia, 134%; with CCRF-CEM leukemia, 103%.
Consider `CC1=C([Te]c2ccc(O)cc2)C(=O)c2ccccc2C1=O`, for which the growth in the experiment with HCT-15 colon was 13.6%; with HT29 colon it was 1.03% (active); with SNB-75 CNS, -3.63% (active); in the experiment on SNB-19 CNS it was 12.3%; in the experiment with U251 CNS, 10%; in the experiment with PC-3 prostate, 5.85% (active). Further, the growth in the experiment on SK-MEL-5 melanoma is -94.6% (active); with UACC-62 melanoma it was 5.4% (active); in the experiment with LOX IMVI melanoma it was 5.05% (active); in the experiment on SK-MEL-28 melanoma, -12.4% (active); with SK-MEL-2 melanoma, 31.2%; in the experiment on EKVX NSCLC, -57% (active). For the same compound, the growth with SN12C renal is 11.5%; with TK-10 renal, 36.1%; with ACHN renal it was 5.62% (active); in the experiment with CAKI-1 renal, -93.3% (active); in the experiment on A498 renal, -25.8% (active); in the experiment with CCRF-CEM leukemia it was -13.4% (active).
`C[S+]1C=Cc2ccccc2C1c1ccc(Cl)cc1` (centres undefined): the growth with HCT-15 colon is 96.8%; in the experiment with HT29 colon, 84.9%; in the experiment on SNB-75 CNS, -70.7% (active); in the experiment on SNB-19 CNS, 110%; with U251 CNS, 67%; in the experiment with PC-3 prostate, 73.5%. Besides, the growth in the experiment on SK-MEL-5 melanoma was 99.3%; with UACC-62 melanoma it was 95.8%; in the experiment with LOX IMVI melanoma, 91.1%; in the experiment on SK-MEL-28 melanoma, 103%; in the experiment on SK-MEL-2 melanoma, 92.7%; with EKVX NSCLC it was 90.6%. Also, the growth with SN12C renal is 96%; in the experiment on TK-10 renal, 101%; with ACHN renal, 99.3%; in the experiment with CAKI-1 renal, 72.7%; with A498 renal, 96%; in the experiment on HL-60(TB) leukemia, 91.3%. The growth in the experiment with CCRF-CEM leukemia is 73.7%.
